{"source": "PubChem BioAssay AID624377", "about": "(The Scripps Research Institute Molecular Screening Center, 2012)", "note": "Screen size: about 360,000 compounds; about 680 (0.19%) were called active. No stated cut-off is given here; in the data, active means inhibition above about 25%; inactive means the rest. For the sample, actives were picked, then their nearest neighbours and some compounds at random."}
{"target": "Arf-GAP with SH3 domain, ANK repeat and PH domain-containing protein 1 (Homo sapiens) (UniProt Q9ULH1)", "sequence (Q9ULH1 325-724 limits assumed)": "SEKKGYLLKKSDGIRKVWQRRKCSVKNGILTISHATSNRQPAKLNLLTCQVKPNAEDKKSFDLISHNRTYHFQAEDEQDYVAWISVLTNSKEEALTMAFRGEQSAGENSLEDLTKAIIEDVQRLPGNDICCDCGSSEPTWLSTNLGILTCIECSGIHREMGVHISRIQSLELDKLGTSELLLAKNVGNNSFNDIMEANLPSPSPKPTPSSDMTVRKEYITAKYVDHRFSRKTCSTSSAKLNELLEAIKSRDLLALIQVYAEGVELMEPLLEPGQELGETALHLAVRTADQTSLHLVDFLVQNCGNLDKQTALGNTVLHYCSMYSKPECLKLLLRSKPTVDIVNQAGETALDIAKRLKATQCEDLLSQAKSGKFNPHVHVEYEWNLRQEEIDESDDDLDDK", "experiment": "blockers of ASAP1-stimulated ARF1 GTP hydrolysis – biochemical, fluorescence polarization, primary screen (AID 624377);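 further: 0% = vehicle with enzyme and substrate and 100% = no enzyme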", "conditions": "GDP FP detection, at 16.5 µM, active compounds read high"}
{"smiles": "O=C(N[C@H](C(=O)N1CCC[C@H]1C(=O)NCCc1ccccc1Cl)c1ccccc1)c1ccccc1", "inhibition": "8.89% (inactive)"}
{"smiles": "COC(=O)Cc1nnn2c1[C@H](C)[C@H](c1ccccc1[N+](=O)[O-])OCC2", "inhibition": "5.28% (inactive)"}
{"smiles": "CCOC(=O)c1ccc(Nc2cc3ccccc3c(=O)[nH]2)cc1", "inhibition": "29.1% (active)"}
{"smiles": "NC(=O)c1ncn([C@@H]2O[C@H](C(=O)O)[C@@H](O)[C@H]2O)n1", "inhibition": "-8.9% (inactive)"}
{"smiles": "COc1ccc(-n2nnnc2SCC(=O)c2ccc(OC)c(OC)c2)cc1", "inhibition": "27.3% (active)"}
{"smiles": "N#Cc1cccc(C(=O)NCC2CCN(C(=O)C(=O)c3cc4ccccc4o3)CC2)c1", "inhibition": "-11.4% (inactive)"}
{"smiles": "CC(=NNC(N)=O)c1ccc(Cl)c(-n2cccc2)c1", "inhibition": "7.66% (inactive)"}
{"smiles": "COc1ccc(-c2ccc3c(n2)CCCN3S(=O)(=O)c2ccc(C)cc2)cc1", "inhibition": "-10.4% (inactive)"}
{"smiles": "O=C(O)Cn1cnc2c(NCc3ccccc3)ncnc21", "inhibition": "-0.64% (inactive)"}
{"smiles": "O=C(Nc1c(Cl)c(C2CC2)nn1-c1ccccc1)C(Cl)(Cl)Cl", "inhibition": "6.91% (inactive)"}
{"smiles": "O=c1/c(=C/c2ccc(CNS(=O)(=O)c3ccccc3)o2)sc2n1CCN=2", "inhibition": "26% (active)"}
{"smiles": "O=C(N[C@H](Cc1ccccc1)C(=O)N1CCCN(Cc2cccs2)CC1)[C@H]1O[C@@H](n2ccc(=O)[nH]c2=O)[C@H](O)[C@@H]1O", "inhibition": "-8.2% (inactive)"}
{"smiles": "CCN1C(=O)N[C@@H]2C[C@H](C(=O)N3CCCC3)[C@H](C)[C@H](c3ccccc3)C[C@@H]21", "inhibition": "9.08% (inactive)"}
{"smiles": "Cc1ccc2nc(SCC(=O)Nc3cccc4ccccc34)nc(=O)n2c1", "inhibition": "16.5% (inactive)"}
{"smiles": "COc1cccc(CNC(=O)[C@H]2CCCN2C(=O)[C@H]2CCCN2C(=O)c2ccc(F)cc2)c1", "inhibition": "-1.31% (inactive)"}
{"smiles": "COc1ccccc1Cc1c(-c2ccc(F)cc2)nc2ccc(C)cn12", "inhibition": "-3.6% (inactive)"}
{"smiles": "C#CCNc1ccc(C(=O)OCC)cc1", "inhibition": "-6.34% (inactive)"}
{"smiles": "O=C1[C@@H](c2ccccc2)[C@@H](c2ccccc2)N1c1ccccc1", "inhibition": "-13% (inactive)"}
{"smiles": "COc1ccccc1-c1ccc([C@@H]2C[C@H]3[C@H](CON3C)CN2S(=O)(=O)c2cc(Cl)cc(Cl)c2)cc1", "inhibition": "-15.3% (inactive)"}
{"smiles": "OC(c1ccccc1)(c1ccccc1)C1CCN(CCCOc2ccc(-c3ccsc3)cc2)CC1", "inhibition": "13.7% (inactive)"}
{"smiles": "CCOC(=O)c1ccc(NC(=O)c2c(NCc3ccccc3)[nH]c(=O)[nH]c2=O)cc1", "inhibition": "-2.85% (inactive)"}
{"smiles": "CC(=O)N(C1=C(Cl)C(=O)c2ccccc2C1=O)c1ccc(C(=O)O)cc1", "inhibition": "29.4% (active)"}
{"smiles": "CCCN1C(=O)c2[nH]nc(-c3ccccc3)c2C1c1ccccc1", "note": "(stereo not given)", "inhibition": "0.41% (inactive)"}
{"smiles": "COc1ccc(S(=O)(=O)Nc2ccc3c(c2)C(=O)N([C@H](C)CO)C[C@H](C)[C@@H](CN(C)C)OCCCC[C@H](C)O3)cc1", "inhibition": "-2.07% (inactive)"}
{"smiles": "C=CC1=CCN(S(=O)(=O)C(C)(C)C)[C@@H]1CCO", "inhibition": "-14.4% (inactive)"}
{"smiles": "O=C(C(=O)N1CCC(CNC(=O)c2cccnc2Cl)CC1)c1cccs1", "inhibition": "0.64% (inactive)"}
{"smiles": "Cc1cc(NCCc2c[nH]c3ccccc23)ccc1Oc1cccnc1", "inhibition": "6.6% (inactive)"}
{"smiles": "Nc1nc2c(ncn2[C@@H]2O[C@H](C(=O)N[C@@H](Cc3ccccc3)C(=O)NCc3ccccc3)[C@@H](O)[C@H]2O)c(=O)[nH]1", "inhibition": "1.52% (inactive)"}
{"smiles": "Nc1ncnc2c1ncn2[C@@H]1O[C@H](C(=O)N[C@@H](CCc2ccccc2)C(=O)N2CCCN(Cc3cccs3)CC2)[C@@H](O)[C@H]1O", "inhibition": "-0.42% (inactive)"}
{"smiles": "COCc1[nH]nc2c1C(c1ccccc1)N(c1ccccc1)C2=O", "note": "(stereo not given)", "inhibition": "-1.83% (inactive)"}
{"smiles": "COC(=O)C1=C(C)N(Cc2cccc(C(F)(F)F)c2)C(=NCc2ccccc2)NC1c1ccc(Cl)cc1", "note": "(stereo not given)", "inhibition": "8.8% (inactive)"}
{"smiles": "Cc1ccc(NC(=O)N2c3ccccc3SC2c2ccco2)c(C)c1", "note": "(stereo not given)", "inhibition": "0.24% (inactive)"}
{"smiles": "O=c1[nH]c(-c2ccccc2)cn1C1CCN(Cc2ccc(-c3nc4ccc(F)cc4nc3-c3ccccc3)cc2)CC1", "inhibition": "6.64% (inactive)"}
{"smiles": "COC(=O)[C@]12C[C@H](CC(=O)NCc3ccc(C)o3)C(=O)N(CCC3=CCCCC3)C1=C[C@H](C(C)(C)C)O[C@@H]2C", "inhibition": "-6.9% (inactive)"}
{"smiles": "CC(=O)C1=C(C)N(Cc2ccc(Cl)cc2)C(=S)NC1c1ccc(F)cc1", "note": "(stereo not given)", "inhibition": "-0.95% (inactive)"}
{"smiles": "C=CC[C@]12C[C@@]3(O[C@H](c4ccc(C(F)(F)F)cc4)N=C3C[C@H](c3ccc(OC)cc3)[C@H]1C)N(C1CCN(Cc3ccccc3)CC1)C2=O", "inhibition": "5.12% (inactive)"}
{"smiles": "O=C(NCc1ccccc1)[C@H]1CCCN1C(=O)[C@@H]1CCCN1C(=O)c1ccc(Cl)cc1Cl", "inhibition": "-1.03% (inactive)"}
{"smiles": "CC(=O)c1cccc(-c2cnc3c(NC=O)cc(-c4ccccc4Oc4ccccc4)cn23)c1", "inhibition": "-4.36% (inactive)"}
{"smiles": "COc1cccc(NC(=O)N(C)C[C@@H]2OCc3cn(nn3)CCCC(=O)N([C@@H](C)CO)C[C@H]2C)c1", "inhibition": "-14.2% (inactive)"}
{"smiles": "CCN(CC)c1ccc2cc(C(N)=O)/c(=N\\NC(=O)c3ccncc3)oc2c1", "inhibition": "26.4% (active)"}
{"smiles": "O=C(NCc1ccccc1)[C@@H]1CCCN1C(=O)[C@H]1CCCN1C(=O)c1cccc(Cl)c1", "inhibition": "5.06% (inactive)"}
{"smiles": "Cc1nc(NC(=O)C(C)(C)C)sc1[N+](=O)[O-]", "inhibition": "-0.12% (inactive)"}
{"smiles": "C=CCN=C1NC(c2cccc(C(F)(F)F)c2)C(C(=O)OC)=C(C)N1C", "note": "(stereo not given)", "inhibition": "-4.81% (inactive)"}
{"smiles": "OC(CCl)CCl", "inhibition": "12.1% (inactive)"}
{"smiles": "C=CCC[C@@H](CCCCC)OC(=O)/C=C/[C@@H](O)[C@H](O)C[C@H](O)CC=C", "inhibition": "26.7% (active)"}
{"smiles": "COCc1cc(N2CCN(C(=O)OC(C)(C)C)C[C@@H]2C)ccc1N1CCN(Cc2ccccc2)[C@H](C)C1", "inhibition": "-0.13% (inactive)"}
{"smiles": "O=C(O)c1cccnc1Sc1ncnc2sc3c(c12)CCC3", "inhibition": "8.49% (inactive)"}
{"smiles": "CN1C(=O)C(Br)(Br)CC1c1cccnc1", "note": "(stereo not given)", "inhibition": "2.71% (inactive)"}
{"smiles": "CSc1ccc(Oc2cccc3c2S(=O)(=O)N([C@H](C)c2ccccc2)C[C@@H](COCc2ccccc2)O3)cc1C", "inhibition": "0.74% (inactive)"}
{"smiles": "Nc1ncnc2c1ncn2C1OC(CO)CC1O", "note": "(stereo not given)", "inhibition": "3.34% (inactive)"}
{"smiles": "COC(=O)[C@]12C[C@H](CC(=O)NCCc3ccccc3OC)C(=O)N(Cc3ccccc3)C1=C[C@H](C(C)C)O[C@@H]2C1CC1", "inhibition": "-3.14% (inactive)"}
{"smiles": "O=C1C(Cl)=C(Oc2ccccc2)C(=O)c2ccccc21", "inhibition": "-0.42% (inactive)"}
{"smiles": "O=C(NCc1ccccc1)[C@H]1CCCN1C(=O)[C@H]1CCCN1C(=O)N1CCOCC1", "inhibition": "11.6% (inactive)"}
{"smiles": "COC(=O)C1=C(C)N(Cc2ccc(F)cc2)C(=S)NC1c1cccc(Cl)c1", "note": "(stereo not given)", "inhibition": "-11.5% (inactive)"}
{"smiles": "CC(=O)c1ccc(S(=O)(=O)NCC2CCN(C(=O)C(=O)c3cccs3)CC2)cc1", "inhibition": "-0.29% (inactive)"}
{"smiles": "Cc1ccccc1C(=O)N[C@H](C(=O)N1CCC[C@H]1C(=O)NCc1ccccc1)C(C)C", "inhibition": "-8.79% (inactive)"}
{"smiles": "CC1CCCN(c2cccc3c2S(=O)(=O)N(Cc2ccc(F)cc2)[C@@H](C)[C@H](c2ccccc2)O3)C1", "note": "(stereo not given in full)", "inhibition": "0.02% (inactive)"}
{"smiles": "Cc1[nH]nc2c1C(c1ccc(Br)cc1)NC2=O", "note": "(stereo not given)", "inhibition": "13.4% (inactive)"}
{"smiles": "O=C(NCc1ccccc1)[C@@H]1CCCN1C(=O)[C@@H](NS(=O)(=O)c1ccc(F)cc1F)C1CCCCC1", "inhibition": "-1.92% (inactive)"}
{"smiles": "COC(=O)C1=C(C)N(Cc2ccccc2C(F)(F)F)C(=NCc2ccc(C(F)(F)F)cc2)NC1c1ccc(F)cc1", "note": "(stereo not given)", "inhibition": "8.73% (inactive)"}
{"smiles": "COC(=O)[C@H](CC(C)C)NS(=O)(=O)c1c(F)cccc1F", "inhibition": "0.11% (inactive)"}
{"smiles": "CC(C)C[C@H](NC(=O)CC1CCCC1)C(=O)N1CCC[C@H]1C(=O)NCc1ccccc1", "inhibition": "-6.9% (inactive)"}
{"smiles": "Cc1noc(C)c1NC(=O)Nc1ccc2c(c1)C(=O)N([C@H](C)CO)C[C@H](C)[C@H](CN(C)Cc1ccncc1)OCCCC[C@@H](C)O2", "inhibition": "3.29% (inactive)"}
{"smiles": "CC[C@H](C)[C@H]1CNC(=O)C(=O)N1CC1CCN(CCc2ccc(OC)c(OC)c2)CC1", "inhibition": "-3.91% (inactive)"}
{"smiles": "CC(=O)C1=C(C)N(Cc2ccccc2)C(=S)NC1c1cccc(Br)c1", "note": "(stereo not given)", "inhibition": "-2.66% (inactive)"}
{"smiles": "COC(=O)C1=C(C)N(Cc2ccc(C(F)(F)F)cc2)C(=NCc2ccccc2)NC1c1ccccc1C(F)(F)F", "note": "(stereo not given)", "inhibition": "-2.57% (inactive)"}
{"smiles": "Cc1cc(N2CCN(C(=O)OC(C)(C)C)C[C@H]2C)ccc1N1CCN(Cc2ccccc2)[C@H](C)C1", "inhibition": "0.89% (inactive)"}
{"smiles": "C#CCN([C@@H](C)C(=O)OCC)S(=O)(=O)c1ccc(Br)cc1F", "inhibition": "3.17% (inactive)"}
{"smiles": "O=S1(=O)c2c(cccc2N2CCCC2)O[C@H](COCc2ccccc2)CN1C1CC1", "inhibition": "-12.9% (inactive)"}
{"smiles": "COc1ccc(C(CNC(=O)c2cccc(S(=O)(=O)Nc3ccccc3Cl)c2)N2CCOCC2)cc1", "note": "(stereo not given)", "inhibition": "26.3% (active)"}
{"smiles": "C[C@H]1[C@H](c2ccccc2)Oc2cc(Br)ccc2S(=O)(=O)N1Cc1cccc(F)c1", "inhibition": "-15.2% (inactive)"}
{"smiles": "COc1ccccc1CCn1cnc(-c2ccccc2)c1C(C)C", "inhibition": "16.9% (inactive)"}
{"smiles": "CN(C)C(=O)c1cccc(-c2cnc3c(NC=O)cc(-c4ccc(C(=O)N5CCOCC5)cc4)cn23)c1", "inhibition": "-9.18% (inactive)"}
{"smiles": "COC(=O)c1ccc(CN2C(=O)[C@]3(OCCC=C[C@H]3C)c3c(Br)cccc32)cc1", "inhibition": "8.64% (inactive)"}
{"smiles": "COc1ccc(SSc2ccc(OC)cc2C(=O)O)c(C(=O)O)c1", "inhibition": "-8.33% (inactive)"}
{"smiles": "O=CNc1cc(-c2ccc(C(=O)N3CCOCC3)cc2)cn2c(-c3ccc(F)cc3)cnc12", "inhibition": "7.38% (inactive)"}
{"smiles": "CN1CCCc2nc(-c3ccccc3)ccc21", "inhibition": "1.42% (inactive)"}
{"smiles": "CC(C)(C)C(c1nc2ccccc2[nH]1)n1c(Cc2csc3ccccc23)nc2ccccc21", "note": "(stereo not given)", "inhibition": "0.61% (inactive)"}
{"smiles": "C=CCC[C@H](CCCCC)OC(=O)/C=C/[C@H](O)[C@@H](O)C[C@@H](O)CC=C", "inhibition": "5.11% (inactive)"}
{"smiles": "CN(CCO)c1ccc(/C=N/Nc2nncc3ccccc23)cc1", "inhibition": "4.89% (inactive)"}
